From PubChem BioAssay AID1159580 (chemical genetic matrix, 2015)
Values joined by “and” are separate entries in the source; they are usually repeats but may differ in a detail not shown here. Equal values may be shown once. Out of some 5,500 compounds screened, about 2,000 (36%) were called active. Another 18% or so got no clear call; they are omitted. Cut-off read from the data, not from the text of the source: active = normalized growth mostly below about 0.91 (no sharp cut-off); inconclusive = no clear call, values can overlap the other calls; inactive = mostly above about 0.92. Some of the results follow.

Assay: chemical genetic growth profiling, strain panel (AID 1159580);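 note: tested at 20 µM; growth read once vehicle control cultures reached saturation at 30 °C; 1 = growth at the plate median or of vehicle wells; lower values mean less growth of the strain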
Settings: S. cerevisiae deletion strains, growth OD

Measured: normalized growth

COc1c(O)cccc1O
inactive: locus YAL013W, strain DEP1, stronger effect = lower value 0.993 | locus YAL021C, strain ccr4, stronger effect = lower value 0.997 | locus YAL026C, strain drs2, stronger effect = lower value 1.04 | locus YAL030W, strain snc1, stronger effect = lower value 1.02 | locus YBL061C, strain skt5, stronger effect = lower value 1.02 | locus YBR009C, strain hhf1, stronger effect = lower value 1.01 | locus YBR021W, strain FUR4, stronger effect = lower value 1.04 | locus YBR023C, strain chs3, stronger effect = lower value 1.02 | locus YBR171W, strain sec66, stronger effect = lower value 1.03 | locus YBR229C, strain ROT2, stronger effect = lower value 1.01 | locus YBR231C, strain swc5, stronger effect = lower value 1.03 | locus YBR279W, strain paf1, stronger effect = lower value 1.02 | locus YCL011C, strain gbp2, stronger effect = lower value 1.04 | locus YCL016C, strain dcc1, stronger effect = lower value 1.02 | locus YCL029C, strain bik1, stronger effect = lower value 1.01 | locus YCL061C, strain MRC1, stronger effect = lower value 1.02 | locus YCL069W, strain vba3, stronger effect = lower value 1.03 | locus YCR088W, strain abp1, stronger effect = lower value 1.02 | locus YDL005C, strain med2, stronger effect = lower value 1.03 | locus YDL035C, strain GPR1, stronger effect = lower value 1.02 | locus YDL040C, strain nat1, stronger effect = lower value 1.01 | locus YDL074C, strain BRE1, stronger effect = lower value 1.09 | locus YDL101C, strain DUN1, stronger effect = lower value 1.01 | locus YDL134C, strain PPH21, stronger effect = lower value 1.06 | locus YDL185W, strain tfp1, stronger effect = lower value 1.02 | locus YDL192W, strain arf1, stronger effect = lower value 1.04 | locus YDR001C, strain nth1, stronger effect = lower value 1.02 | locus YDR069C, strain doa4, stronger effect = lower value 1.02 | locus YDR101C, strain arx1, stronger effect = lower value 1 | locus YDR137W, strain rgp1, stronger effect = lower value 1.04 | locus YDR150W, strain NUM1, stronger effect = lower value 0.999 | locus YDR159W, strain sac3, stronger effect = lower value 1.02 | locus YDR162C, strain NBP2, stronger effect = lower value 1.03 | locus YDR195W, strain ref2 1.02 | locus YDR297W, strain sur2, stronger effect = lower value 1.05 | locus YDR318W, strain mcm21, stronger effect = lower value 1.03 | locus YDR334W, strain swr1, stronger effect = lower value 1.03 | locus YDR335W, strain msn5, stronger effect = lower value 1.03 | locus YDR388W, stronger effect = lower value 0.996 | locus YDR392W, strain spt3, stronger effect = lower value 1.02 | locus YDR502C, strain sam2, stronger effect = lower value 1.03 | locus YEL003W, strain gim4, stronger effect = lower value 1.02 | locus YEL037C, strain rad23, stronger effect = lower value 1.02 | locus YEL061C, strain CIN8 (second series), stronger effect = lower value 1.02 | locus YEL061C, strain CIN8, stronger effect = lower value 0.973 | locus YER015W, strain faa2, stronger effect = lower value 1.02 | locus YER016W, strain bim1, stronger effect = lower value 1.02 | locus YER110C, stronger effect = lower value 1.02 | locus YER111C, strain swi4, stronger effect = lower value 1.02 | locus YER155C, strain BEM2 (second series), stronger effect = lower value 1.01 | locus YER155C, strain BEM2, stronger effect = lower value 0.997 | locus YER167W, strain BCK2, stronger effect = lower value 0.98 | locus YFR010W, strain ubp6, stronger effect = lower value 1.03 | locus YGL078C, strain dbp3, stronger effect = lower value 1.04 | locus YGL086W, strain mad1, stronger effect = lower value 1.03 | locus YGL167C, strain pmr1, stronger effect = lower value 1.03 | locus YGL173C, strain kem1, stronger effect = lower value 1.02 | locus YGL227W, strain vid30, stronger effect = lower value 1.02 | locus YGL240W, strain doc1, stronger effect = lower value 1.02 | locus YGL248W, strain PDE1, stronger effect = lower value 1.04 | locus YGL253W, strain hxk2, stronger effect = lower value 1.05 | locus YGR135W, strain pre9, stronger effect = lower value 1.04 | locus YGR252W, strain gcn5, stronger effect = lower value 1.13 | locus YHR013C, strain ard1, stronger effect = lower value 1.04 | locus YHR027C, strain rpn1, stronger effect = lower value 1.02 | locus YHR030C, strain SLT2, stronger effect = lower value 1.01 and 1.06 | locus YHR079C, strain IRE1 (second series), stronger effect = lower value 1.01 | locus YHR079C, strain IRE1, stronger effect = lower value 1.05 | locus YHR094C, strain hxt1, stronger effect = lower value 1.01 | locus YHR129C, strain ARP1, stronger effect = lower value 0.99 | locus YHR142W, strain chs7, stronger effect = lower value 1.07 | locus YHR200W, strain rpn10, stronger effect = lower value 1.02 | locus YIL066C, strain RNR3, stronger effect = lower value 1.01 | locus YIL073C, strain SPO22, stronger effect = lower value 1.14 | locus YIL125W, strain kgd1, stronger effect = lower value 1 | locus YIR030C, strain dcg1, stronger effect = lower value 1.02 | locus YJL092W, strain hpr5, stronger effect = lower value 1.02 | locus YJL095W, strain BCK1 (second series), stronger effect = lower value 1.02 | locus YJL095W, strain BCK1, stronger effect = lower value 1.11 and 1.04 | locus YJL115W, strain asf1, stronger effect = lower value 1.04 | locus YJL129C, strain trk1, stronger effect = lower value 1.06 | locus YJL134W, strain LCB3, stronger effect = lower value 0.999 | locus YJL154C, strain vps35, stronger effect = lower value 1.02 | locus YJL164C, strain tpk1, stronger effect = lower value 1.02 | locus YJL166W, strain qcr8, stronger effect = lower value 1.03 | locus YJL168C, strain set2, stronger effect = lower value 1.01 | locus YJL187C, strain SWE1 (second series), stronger effect = lower value 1.03
